Test results from PubChem BioAssay (NCATS).
Inconclusive results are not listed. Entries that show only a call come without a potency. More than one record can exist for a structure, and the calls need not agree. Active and inactive are the calls of the source. Calls come from the whole dose curve; as a rule, active = well fitted inhibition curve with a large enough effect; inconclusive = small, poorly fitted or top-dose-only effect; inactive = flat fitted curve, though single readings scatter.
Potency is the fitted concentration of half-maximal effect.

The compounds below were run on MCC-26 (assay: qHTS assay to identify novel small-molecules to repurpose for Merkel cell carcinoma treatment (AID 1296009; note: nearly all actives have a fitted effect of over 60% in size)). Settings: MCC and control cell lines, CellTiter-Glo viability, 72 h; series mostly up to 46 µM.
Description: MCC is a rare and aggressive neuroendocrine skin cancer with limited treatment options. Approximately 80% of MCCs have the Merkel cell polyomavirus (MCPyV) DNA integrated into the host genome (virus-positive: VP-MCC) and viral oncogenes drive oncogenesis. The remaining MCCs are virus-negative (VN-MCC) and are caused by UV mutagenesis. To identify novel treatments for VP-MCC and/or VN-MCC we screened three VP-MCC cell lines (WAGA, MKL-1, MKL-2), three VN-MCC cell lines (MCC-13, MCC-26, UISO), and four immortalized, non-transformed control cell lines (HaCaT, HEK293T, CRL7250, NIH-3T3) against ~2,400 compounds in the NCGC Pharmaceutical Collection (NPC) and ~1,900 compounds in the Mechanism Interrogation PlatE (MiPE). Using cell viability as a readout (CellTiter-Glo assay) we found both overlapping and distinct drugs that can be repurposed for the treatment of VP-MCC and VN-MCC.
A high-throughput screen was conducted in 1536-well white flat bottom plates (Corning) on a Kalypsys robotic system. Cell lines WAGA, MKL-1, MKL-2, MCC-13, MCC-26, UISO, HaCaT, HEK293T, CRL7250, and NIH-3T3 were screened against 2 small molecule annotated drug libraries NPC and MIPE in dose response (8 and 11 pt. respectively) measuring cell viability after 72 hours of incubation. […] A 1,536 pintool (Kalypsys) was used to transfer 23 nL of compound in DMSO to the 1,536-well assay plates. After 72 hr incubation at 37 degree celsius, 2.5 uL of CellTiter-Glo (Promega) was dispensed into each well using a BiorapTR. Plates were incubated at room temperature for 10 min, transferred to a ViewLux (PerkinElmer) and the luminescence was recorded using an exposure time of 2 seconds. Relative luminescence units (RLUs) were normalized to in-plate controls (no cells as a positive (cytotoxicity) control, DMSO as negative control) and the normalized data was processed using NCATS in-house software.
For `N[C@@H](Cc1ccc(N(CCCl)CCCl)cc1)C(=O)O`, the Potency was “inactive”. With `CCC1(C2=NCCN2)Cc2ccccc2O1` (stereo not given) the Potency was “inactive”. In the case of `CC1OC(C)OC(C)O1` (stereo not given), the Potency was “inactive”. With `NCCc1cc(O)c(O)cc1O` the Potency was “inactive”. `c1ccc(C2CC2)c(OCC2=NCCN2)c1` was tested, and the Potency was “inactive”. `C#CCOC(C(=O)OCCN(C)C)(c1ccccc1)c1ccccc1` was tested, and the Potency was “inactive”. For `Clc1ccc(COC(Cn2ccnc2)c2ccc(Cl)cc2Cl)cc1` (stereo not given), the Potency was 21.1 µM (active) and inactive. For `O=c1oc2ccccc2c(O)c1C(CC(O)c1ccc(-c2ccc(Br)cc2)cc1)c1ccccc1` (stereo not given), the Potency was “inactive”. In the case of `CN(C)CCN(C)CCc1ccc(Cl)c(Cl)c1`, the Potency was “inactive”. In the case of `Cc1cccc(C)c1NC(=O)CN1CCCC1=O`, the Potency was “inactive”. For `Oc1cc(Cl)ccc1Oc1ccc(Cl)cc1Cl`, the Potency was “inactive”. With `C=C1C[C@@H]2[C@H](CC[C@]3(C)C(=O)CC[C@@H]23)[C@@]2(C)C=CC(=O)C=C12` the Potency was “inactive”. For `C[C@@H]1[C@@H](CC(C[C@H]2O[C@@H]3O[C@]4(C)CC[C@@H]5[C@H](C)CC[C@@H]([C@H]2C)[C@@]35OO4)C[S+](=O)([O-])c2ccc(COC(=O)N(C)C)cc2)O[C@@H]2O[C@]3(C)CC[C@H]4[C@H](C)CC[C@@H]1[C@@]24OO3` (stereo not given in full), the Potency was “inactive”. In the case of `CC(C)(C)NCC(O)c1cc(Cl)c(N)c(Cl)c1` (stereo not given), the Potency was “inactive”. For `CCC(=O)C(CC(C)N(C)C)(c1ccccc1)c1ccccc1` (stereo not given), the Potency was “inactive”. For `FC(F)(F)c1cccc(C2=CCN(CCc3ccc4ccccc4c3)CC2)c1`, the Potency was “inactive”. In the case of `C[C@]12CCC(=O)C(O)=C1CC[C@@H]1[C@@H]2CC[C@]2(C)C(=O)CC[C@@H]12`, the Potency was “inactive”. With `COc1ccc(C(CN(C)C)C2(O)CCCCC2)cc1` (stereo not given) the Potency was “inactive”. `Cc1ccc(-c2nc3ccc(C)cn3c2CC(=O)N(C)C)cc1` was tested, and the Potency was “inactive”. For `CC(C)CC(N(C)C)C1(c2ccc(Cl)cc2)CCC1` (stereo not given), the Potency was “inactive”. For `CC(C)NCC(O)c1ccccc1Cl` (stereo not given), the Potency was “inactive”. In the case of `CCN(CC)C(=O)N[C@@H]1C=C2c3cccc4[nH]cc(c34)C[C@@H]2N(C)C1`, the Potency was “inactive”. In the case of `Cc1ccc2c(c1)C1CN(C)CCC1N2` (stereo not given), the Potency was “inactive”. `Cn1c(CCCC(=O)O)nc2cc(N(CCCl)CCCl)ccc21` was tested, and the Potency was “inactive”. In the case of `CC(C)=CCOc1c2occc2cc2ccc(=O)oc12`, the Potency was “inactive”. `NCC(CC(=O)O)c1ccc(Cl)cc1` (stereo not given) was tested, and the activity change, negative = cytotoxicity was -16.1% [at 0.597 µM] (inactive). With `CN(C)[C@@H]1C(=O)C(C(N)=O)=C(O)[C@@]2(O)C(=O)C3=C(O)c4c(O)cccc4[C@@](C)(O)[C@H]3C[C@@H]12` the Potency was “inactive”. In the case of `Cn1cc(C2=C(c3cn(C4CCN(Cc5ccccn5)CC4)c4ccccc34)C(=O)NC2=O)c2ccccc21`, the Potency was “inactive”. With `COC[C@H]1OC(=O)c2coc3c2[C@@]1(C)C1=C(C3=O)C2CCC(=O)[C@@]2(C)C[C@H]1OC(C)=O` (stereo not given in full) the Potency was “inactive”. With `CNC(=O)c1ccc(N2C(=S)N(c3ccc(C#N)c(C(F)(F)F)c3)C(=O)C23CCC3)cc1F` the Potency was “inactive”. `O=C1NCN(c2ccccc2)C12CCN(CC1COc3ccccc3O1)CC2` (stereo not given) was tested, and the Potency was “inactive”. For `Oc1ccc(Cl)cc1Cc1ccccc1`, the Potency was “inactive”. For `CC(C)(C)CC(C)(C)c1ccc(O)cc1`, the Potency was “inactive”. In the case of `CC1NCCOC1c1ccccc1` (stereo not given), the Potency was “inactive”. For `O=C(NC(O)C(Cl)(Cl)Cl)NC(O)C(Cl)(Cl)Cl` (stereo not given), the Potency was “inactive”. `CN(C)CCc1ccc(O)cc1` was tested, and the Potency was “inactive”. For `CC(C)=CC1C(C(=O)OCc2cccc(Oc3ccccc3)c2)C1(C)C` (stereo not given), the Potency was “inactive”. With `C=C1CC[C@@]2(O)[C@H]3Cc4ccc(O)c5c4[C@@]2(CCN3CC2CC2)[C@H]1O5` the Potency was “inactive”. In the case of `CC(C)(N)Cc1ccc(Cl)cc1`, the Potency was “inactive”. For `O=C(O)c1ccc2[nH]cc(CCCCN3CC=C(c4ccccc4)CC3)c2c1`, the Potency was “inactive”.
